# Measurements as given in paper PMC7862700, “An all-to-all approach to the identification of sequence-specific readers for epigenetic DNA modifications on cytosine”.
# What was measured:
# Assay in all cases: DAPPL (digital affinity profiling via proximity ligation, sequencing); 10 mM Tris-HCl pH 7.5, 50 mM NaCl, 1 mM DTT, 4% glycerol, room temperature, 30 min; GST-TFs on glutathione beads, 16-mer random dsDNA library, 0.1% formaldehyde crosslink after washing; high values mean tight binding
# FLI1 = biological target: T1, FLI1 (Homo sapiens, UniProt Q01543 1-452); details: protein: recombinant; tags: N-terminal GST; dsDNA, one strand shown
# T1 sequence: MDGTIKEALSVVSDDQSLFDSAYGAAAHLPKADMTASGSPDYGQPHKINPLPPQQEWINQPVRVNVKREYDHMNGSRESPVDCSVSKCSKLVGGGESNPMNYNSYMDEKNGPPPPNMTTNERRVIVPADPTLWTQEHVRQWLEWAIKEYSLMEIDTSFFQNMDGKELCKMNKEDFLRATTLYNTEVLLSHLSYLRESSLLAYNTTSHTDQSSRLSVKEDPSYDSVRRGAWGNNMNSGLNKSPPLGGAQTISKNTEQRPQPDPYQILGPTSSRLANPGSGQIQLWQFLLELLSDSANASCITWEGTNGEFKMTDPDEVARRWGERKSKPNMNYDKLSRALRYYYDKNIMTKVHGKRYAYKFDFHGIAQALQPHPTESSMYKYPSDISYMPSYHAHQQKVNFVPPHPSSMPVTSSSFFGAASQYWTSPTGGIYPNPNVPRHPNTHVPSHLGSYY
# In short: (§1)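 Sequencing on an Illumina NextSeq500 followed washing, crosslinking with 0.1% formaldehyde, proximity ligation (BsaI/T4 ligase, 1 h, 37 °C) and PCR amplification of pools that had been incubated for 30 min at room temperature with 200 nmole of a random double-stranded 16-mer DNA library in Tris/NaCl/DTT/glycerol buffer. Each pool held DNA-barcoded human transcription factors, expressed in yeast as GST fusions and captured on glutathione beads, plus a tag-only sample. Binding signal is a hexamer's read frequency for a factor divided by its frequency in the tag-only sample.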
# ELK1 = biological target: T2, ELK1 (Homo sapiens, UniProt P19419 1-428); details: protein: recombinant; tags: N-terminal GST; dsDNA, one strand shown
# T2 sequence: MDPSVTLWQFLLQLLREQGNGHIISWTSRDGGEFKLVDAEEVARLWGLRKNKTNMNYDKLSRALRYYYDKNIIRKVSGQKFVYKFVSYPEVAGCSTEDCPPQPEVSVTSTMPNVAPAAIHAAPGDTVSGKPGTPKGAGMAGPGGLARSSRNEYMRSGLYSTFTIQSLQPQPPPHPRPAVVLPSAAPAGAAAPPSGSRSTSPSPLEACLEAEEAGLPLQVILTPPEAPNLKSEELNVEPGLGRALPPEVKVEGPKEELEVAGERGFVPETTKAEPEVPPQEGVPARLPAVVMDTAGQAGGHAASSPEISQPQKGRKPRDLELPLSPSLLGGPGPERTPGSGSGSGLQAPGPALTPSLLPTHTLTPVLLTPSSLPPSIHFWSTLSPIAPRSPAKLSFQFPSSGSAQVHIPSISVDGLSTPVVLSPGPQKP
# In short: as §1
# GABPA = biological target: T3, GABPA (Homo sapiens, UniProt Q06546 1-454); details: protein: recombinant; tags: N-terminal GST; dsDNA, one strand shown
# T3 sequence: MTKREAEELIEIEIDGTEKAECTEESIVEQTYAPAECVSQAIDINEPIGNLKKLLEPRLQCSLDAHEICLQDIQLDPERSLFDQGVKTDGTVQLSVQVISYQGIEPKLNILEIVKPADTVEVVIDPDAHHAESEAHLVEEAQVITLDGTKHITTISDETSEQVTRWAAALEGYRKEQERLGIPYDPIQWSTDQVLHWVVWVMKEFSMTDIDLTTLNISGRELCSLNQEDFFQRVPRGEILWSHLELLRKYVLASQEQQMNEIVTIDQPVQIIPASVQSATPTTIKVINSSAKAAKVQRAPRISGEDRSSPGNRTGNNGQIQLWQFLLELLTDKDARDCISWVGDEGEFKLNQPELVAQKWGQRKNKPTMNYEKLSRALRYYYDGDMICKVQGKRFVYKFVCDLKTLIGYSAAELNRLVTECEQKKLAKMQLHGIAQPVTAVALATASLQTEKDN
# In short: as §1
# ERG = biological target: T4, ERG (Homo sapiens, UniProt P11308 1-479); details: protein: recombinant; tags: N-terminal GST; dsDNA, one strand shown
# T4 sequence: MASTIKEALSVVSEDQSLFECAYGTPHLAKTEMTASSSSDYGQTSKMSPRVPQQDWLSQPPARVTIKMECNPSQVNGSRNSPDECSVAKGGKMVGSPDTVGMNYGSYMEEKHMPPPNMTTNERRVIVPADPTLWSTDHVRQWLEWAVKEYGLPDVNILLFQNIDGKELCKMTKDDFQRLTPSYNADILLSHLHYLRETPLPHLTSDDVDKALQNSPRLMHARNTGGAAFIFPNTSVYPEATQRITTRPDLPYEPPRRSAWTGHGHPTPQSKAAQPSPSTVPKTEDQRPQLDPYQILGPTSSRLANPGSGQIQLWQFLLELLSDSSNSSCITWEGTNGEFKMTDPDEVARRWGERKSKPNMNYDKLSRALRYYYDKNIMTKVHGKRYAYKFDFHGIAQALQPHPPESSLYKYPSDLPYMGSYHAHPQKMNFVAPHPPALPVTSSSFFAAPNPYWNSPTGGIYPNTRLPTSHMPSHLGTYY
# In short: as §1
# ELF1 = ELF1 (Homo sapiens, UniProt P32519 1-619); details: protein: recombinant; tags: N-terminal GST; dsDNA, one strand shown
# Chain of ELF1 (P32519 whole entry): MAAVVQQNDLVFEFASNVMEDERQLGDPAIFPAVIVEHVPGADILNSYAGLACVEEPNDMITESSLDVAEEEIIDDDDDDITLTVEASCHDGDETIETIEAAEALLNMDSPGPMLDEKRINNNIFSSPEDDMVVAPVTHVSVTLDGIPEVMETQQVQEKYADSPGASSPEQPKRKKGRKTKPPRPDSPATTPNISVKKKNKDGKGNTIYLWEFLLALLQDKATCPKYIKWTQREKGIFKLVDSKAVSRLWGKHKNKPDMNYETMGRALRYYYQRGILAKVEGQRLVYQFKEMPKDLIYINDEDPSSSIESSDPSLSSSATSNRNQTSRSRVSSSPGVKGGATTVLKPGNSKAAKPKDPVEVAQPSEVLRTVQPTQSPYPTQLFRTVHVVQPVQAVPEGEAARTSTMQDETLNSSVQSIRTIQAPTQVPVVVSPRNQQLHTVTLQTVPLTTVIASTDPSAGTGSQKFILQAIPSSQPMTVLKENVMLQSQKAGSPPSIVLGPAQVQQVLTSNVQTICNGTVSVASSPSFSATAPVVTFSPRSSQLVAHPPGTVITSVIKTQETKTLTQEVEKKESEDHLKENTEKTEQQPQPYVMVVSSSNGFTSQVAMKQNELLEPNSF
# In short: as §1
# EHF = biological target: T5, EHF (Homo sapiens, UniProt Q9NZC4 1-300); details: protein: recombinant; tags: N-terminal GST; dsDNA, one strand shown
# T5 sequence: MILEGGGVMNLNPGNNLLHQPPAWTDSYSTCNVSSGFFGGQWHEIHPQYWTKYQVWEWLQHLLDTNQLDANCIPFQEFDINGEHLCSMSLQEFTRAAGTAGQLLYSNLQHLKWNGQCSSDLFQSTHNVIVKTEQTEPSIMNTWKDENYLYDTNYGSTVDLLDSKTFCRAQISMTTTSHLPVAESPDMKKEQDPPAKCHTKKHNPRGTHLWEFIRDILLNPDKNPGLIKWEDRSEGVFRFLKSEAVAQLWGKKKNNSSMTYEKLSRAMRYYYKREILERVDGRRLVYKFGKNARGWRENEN
# In short: as §1
# SPI1 = SPI1 (Homo sapiens, UniProt P17947 1-270); details: protein: recombinant; tags: N-terminal GST; dsDNA, one strand shown
# In short: as §1
# SPIB = SPIB (Homo sapiens, UniProt Q01892 1-262); details: protein: recombinant; tags: N-terminal GST; dsDNA, one strand shown
# Chain of SPIB (Q01892 whole entry): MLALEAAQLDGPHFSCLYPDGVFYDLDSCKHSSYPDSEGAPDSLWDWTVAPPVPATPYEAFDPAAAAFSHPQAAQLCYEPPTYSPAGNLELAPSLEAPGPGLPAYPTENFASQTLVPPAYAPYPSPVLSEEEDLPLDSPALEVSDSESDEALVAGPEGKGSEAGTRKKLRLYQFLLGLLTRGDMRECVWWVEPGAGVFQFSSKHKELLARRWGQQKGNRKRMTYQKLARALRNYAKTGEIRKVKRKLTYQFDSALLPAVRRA
# In short: as §1
# ELK3 = biological target: T6, ELK3 (Homo sapiens, UniProt P41970 1-407); details: protein: recombinant; tags: N-terminal GST; dsDNA, one strand shown
# T6 sequence: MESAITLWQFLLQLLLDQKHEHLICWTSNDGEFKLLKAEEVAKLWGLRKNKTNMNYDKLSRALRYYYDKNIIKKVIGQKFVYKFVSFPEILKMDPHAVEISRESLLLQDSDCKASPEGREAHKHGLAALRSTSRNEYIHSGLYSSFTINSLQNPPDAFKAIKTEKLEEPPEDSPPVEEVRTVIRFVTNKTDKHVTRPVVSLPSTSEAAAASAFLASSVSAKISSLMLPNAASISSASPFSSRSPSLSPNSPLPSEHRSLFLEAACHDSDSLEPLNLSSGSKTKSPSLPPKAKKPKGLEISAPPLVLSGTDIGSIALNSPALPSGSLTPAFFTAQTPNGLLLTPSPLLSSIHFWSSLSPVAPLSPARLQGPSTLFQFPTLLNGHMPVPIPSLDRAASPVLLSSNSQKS
# In short: as §1
# FEV = biological target: T7, FEV (Homo sapiens, UniProt Q99581 1-238); details: protein: recombinant; tags: N-terminal GST; dsDNA, one strand shown
# T7 sequence: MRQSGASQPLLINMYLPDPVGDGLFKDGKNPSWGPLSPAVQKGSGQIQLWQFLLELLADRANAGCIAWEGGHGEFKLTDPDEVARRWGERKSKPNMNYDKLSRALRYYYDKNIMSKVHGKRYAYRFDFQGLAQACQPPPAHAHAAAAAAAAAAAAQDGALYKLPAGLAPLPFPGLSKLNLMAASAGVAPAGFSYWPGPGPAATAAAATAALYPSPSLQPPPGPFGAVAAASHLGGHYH
# In short: as §1
# ETV5 = ETV5 (Homo sapiens, UniProt P41161 1-510); details: protein: recombinant; tags: N-terminal GST; dsDNA, one strand shown
# Chain of ETV5 (P41161 whole entry): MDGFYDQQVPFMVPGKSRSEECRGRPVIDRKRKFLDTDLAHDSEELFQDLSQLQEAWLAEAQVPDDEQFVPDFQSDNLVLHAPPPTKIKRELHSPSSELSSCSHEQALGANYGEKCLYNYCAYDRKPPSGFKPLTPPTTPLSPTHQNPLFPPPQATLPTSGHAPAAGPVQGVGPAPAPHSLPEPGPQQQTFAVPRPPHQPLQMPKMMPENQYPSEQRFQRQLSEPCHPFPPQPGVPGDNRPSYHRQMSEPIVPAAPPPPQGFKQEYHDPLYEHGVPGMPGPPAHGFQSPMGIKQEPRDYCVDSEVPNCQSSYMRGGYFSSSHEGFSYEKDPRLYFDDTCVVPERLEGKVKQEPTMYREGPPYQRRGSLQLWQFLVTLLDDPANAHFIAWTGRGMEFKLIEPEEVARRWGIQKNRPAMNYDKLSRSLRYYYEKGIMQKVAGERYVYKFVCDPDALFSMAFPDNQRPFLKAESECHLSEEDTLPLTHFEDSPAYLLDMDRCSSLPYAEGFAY
# In short: as §1
# HSF1 = HSF1 (Homo sapiens, UniProt Q00613 1-529); details: protein: recombinant; tags: N-terminal GST; chain copies: 3; dsDNA, one strand shown
# Chain of HSF1 (Q00613 whole entry): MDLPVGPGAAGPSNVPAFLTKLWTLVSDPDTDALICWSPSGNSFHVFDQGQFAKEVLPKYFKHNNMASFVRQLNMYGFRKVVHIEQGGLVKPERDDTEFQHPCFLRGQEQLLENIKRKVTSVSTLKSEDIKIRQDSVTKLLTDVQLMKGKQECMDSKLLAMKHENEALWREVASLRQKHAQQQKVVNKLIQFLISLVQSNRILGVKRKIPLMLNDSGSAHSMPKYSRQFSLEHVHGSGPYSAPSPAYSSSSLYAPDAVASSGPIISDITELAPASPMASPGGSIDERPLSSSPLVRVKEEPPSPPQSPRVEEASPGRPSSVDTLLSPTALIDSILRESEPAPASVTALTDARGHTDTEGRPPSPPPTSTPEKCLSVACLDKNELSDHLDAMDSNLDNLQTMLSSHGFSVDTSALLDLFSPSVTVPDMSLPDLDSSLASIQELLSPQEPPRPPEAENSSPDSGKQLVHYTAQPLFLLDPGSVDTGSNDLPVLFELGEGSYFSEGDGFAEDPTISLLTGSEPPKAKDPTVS
# In short: as §1
# SPIC = biological target: T8, SPIC (Homo sapiens, UniProt Q8N5J4 1-248); details: protein: recombinant; tags: N-terminal GST; dsDNA, one strand shown
# T8 sequence: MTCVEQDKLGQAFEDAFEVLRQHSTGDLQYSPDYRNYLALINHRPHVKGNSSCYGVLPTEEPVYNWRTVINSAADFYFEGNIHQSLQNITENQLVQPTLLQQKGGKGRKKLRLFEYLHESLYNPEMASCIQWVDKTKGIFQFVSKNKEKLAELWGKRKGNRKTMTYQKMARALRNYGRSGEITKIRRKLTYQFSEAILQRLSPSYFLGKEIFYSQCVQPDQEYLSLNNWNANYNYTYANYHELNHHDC
# In short: as §1
# ELF4 = ELF4 (Homo sapiens, UniProt Q99607 1-663); details: protein: recombinant; tags: N-terminal GST; dsDNA, one strand shown
# Chain of ELF4 (Q99607 whole entry): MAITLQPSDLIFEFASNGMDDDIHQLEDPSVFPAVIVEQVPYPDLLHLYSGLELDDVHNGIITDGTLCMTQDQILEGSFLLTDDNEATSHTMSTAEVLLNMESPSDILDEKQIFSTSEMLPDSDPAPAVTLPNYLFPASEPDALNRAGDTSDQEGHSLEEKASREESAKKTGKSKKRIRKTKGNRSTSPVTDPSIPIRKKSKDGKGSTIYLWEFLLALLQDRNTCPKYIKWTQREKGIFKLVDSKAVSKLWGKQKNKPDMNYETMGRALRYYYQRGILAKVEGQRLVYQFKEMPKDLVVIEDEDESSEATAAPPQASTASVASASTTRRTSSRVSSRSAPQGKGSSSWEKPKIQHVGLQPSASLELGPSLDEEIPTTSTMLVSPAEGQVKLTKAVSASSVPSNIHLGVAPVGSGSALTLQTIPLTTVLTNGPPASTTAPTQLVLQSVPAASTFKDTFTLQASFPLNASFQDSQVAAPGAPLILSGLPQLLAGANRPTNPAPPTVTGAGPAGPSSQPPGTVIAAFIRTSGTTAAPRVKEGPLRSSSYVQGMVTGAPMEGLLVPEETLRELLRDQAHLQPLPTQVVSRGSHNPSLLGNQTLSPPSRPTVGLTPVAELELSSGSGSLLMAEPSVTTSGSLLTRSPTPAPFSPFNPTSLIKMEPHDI
# In short: as §1
# ELK4 = biological target: T9, ELK4 (Homo sapiens, UniProt P28324-2 1-405); details: protein: recombinant; tags: N-terminal GST; dsDNA, one strand shown
# T9 sequence: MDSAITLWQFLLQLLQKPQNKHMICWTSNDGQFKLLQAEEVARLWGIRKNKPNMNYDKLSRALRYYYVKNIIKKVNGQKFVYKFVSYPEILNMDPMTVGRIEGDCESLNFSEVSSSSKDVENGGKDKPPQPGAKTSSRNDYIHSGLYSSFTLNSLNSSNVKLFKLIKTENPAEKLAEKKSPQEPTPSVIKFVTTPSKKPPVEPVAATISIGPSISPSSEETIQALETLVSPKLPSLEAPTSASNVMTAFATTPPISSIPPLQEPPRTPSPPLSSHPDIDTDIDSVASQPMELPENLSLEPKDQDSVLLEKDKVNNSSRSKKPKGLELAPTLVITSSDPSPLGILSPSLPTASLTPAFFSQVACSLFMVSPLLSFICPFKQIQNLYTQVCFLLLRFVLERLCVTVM
# In short: as §1
# ETV2 = biological target: T10, ETV2 (Homo sapiens, UniProt O00321 1-342); details: protein: recombinant; tags: N-terminal GST; dsDNA, one strand shown
# T10 sequence: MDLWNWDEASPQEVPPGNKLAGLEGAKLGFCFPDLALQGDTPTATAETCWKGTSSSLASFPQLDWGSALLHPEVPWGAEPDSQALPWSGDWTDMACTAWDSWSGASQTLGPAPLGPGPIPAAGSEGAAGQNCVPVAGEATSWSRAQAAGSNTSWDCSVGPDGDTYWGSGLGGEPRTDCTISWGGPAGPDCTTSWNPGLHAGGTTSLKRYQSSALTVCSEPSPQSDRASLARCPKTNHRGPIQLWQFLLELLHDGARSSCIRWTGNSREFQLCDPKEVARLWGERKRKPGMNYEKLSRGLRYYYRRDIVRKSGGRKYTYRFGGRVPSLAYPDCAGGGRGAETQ
# In short: as §1
# ELF3 = biological target: T11, ELF3 (Homo sapiens, UniProt P78545 1-371); details: protein: recombinant; tags: N-terminal GST; dsDNA, one strand shown
# T11 sequence: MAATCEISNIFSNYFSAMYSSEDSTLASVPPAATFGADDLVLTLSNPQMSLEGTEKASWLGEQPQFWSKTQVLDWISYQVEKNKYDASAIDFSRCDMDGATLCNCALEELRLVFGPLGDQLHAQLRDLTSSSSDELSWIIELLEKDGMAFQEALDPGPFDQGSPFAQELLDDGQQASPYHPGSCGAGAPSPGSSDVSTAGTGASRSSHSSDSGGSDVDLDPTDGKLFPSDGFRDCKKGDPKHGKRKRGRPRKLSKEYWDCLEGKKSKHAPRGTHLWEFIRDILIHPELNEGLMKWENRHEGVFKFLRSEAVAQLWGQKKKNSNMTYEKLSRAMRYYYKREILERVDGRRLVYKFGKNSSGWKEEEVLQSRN
# In short: as §1
# CRX = CRX (Homo sapiens, UniProt O43186 1-299); details: protein: recombinant; tags: N-terminal GST; dsDNA, one strand shown
# Chain of CRX (O43186 whole entry): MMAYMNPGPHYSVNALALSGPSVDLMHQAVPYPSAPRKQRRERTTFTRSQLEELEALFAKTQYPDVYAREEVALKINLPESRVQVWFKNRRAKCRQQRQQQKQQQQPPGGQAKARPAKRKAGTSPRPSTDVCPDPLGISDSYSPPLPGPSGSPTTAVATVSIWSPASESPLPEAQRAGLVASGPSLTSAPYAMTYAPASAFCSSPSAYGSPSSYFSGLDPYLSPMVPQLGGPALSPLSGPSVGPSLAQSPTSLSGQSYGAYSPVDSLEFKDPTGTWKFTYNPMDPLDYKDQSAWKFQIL
# In short: as §1
# ETV1 = ETV1 (Homo sapiens, UniProt P50549 1-477); details: protein: recombinant; tags: N-terminal GST; dsDNA, one strand shown
# Chain of ETV1 (P50549 whole entry): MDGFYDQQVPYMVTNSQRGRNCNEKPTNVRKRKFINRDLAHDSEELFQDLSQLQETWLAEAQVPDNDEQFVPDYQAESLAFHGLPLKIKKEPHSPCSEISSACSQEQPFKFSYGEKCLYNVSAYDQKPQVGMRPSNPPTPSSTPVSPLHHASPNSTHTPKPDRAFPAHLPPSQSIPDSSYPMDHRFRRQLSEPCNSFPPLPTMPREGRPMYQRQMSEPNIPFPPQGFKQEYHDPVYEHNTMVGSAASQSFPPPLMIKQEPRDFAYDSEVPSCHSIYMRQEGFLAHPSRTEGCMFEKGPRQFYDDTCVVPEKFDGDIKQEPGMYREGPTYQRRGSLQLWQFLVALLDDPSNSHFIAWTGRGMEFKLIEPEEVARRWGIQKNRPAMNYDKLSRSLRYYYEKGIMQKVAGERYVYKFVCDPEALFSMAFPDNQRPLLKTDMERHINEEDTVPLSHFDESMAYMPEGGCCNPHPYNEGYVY
# In short: as §1
sequence,measurement,setting,value
CTACTC,binding signal,FLI1,"1.42 fold enrichment (6-mer frequency, TF over GST control)"
same,binding signal,ELK1,"1.36 fold enrichment (6-mer frequency, TF over GST control)"
same,binding signal,GABPA,"1.51 fold enrichment (6-mer frequency, TF over GST control)"
same,binding signal,ERG,"1.38 fold enrichment (6-mer frequency, TF over GST control)"
same,binding signal,ELF1,"1.44 fold enrichment (6-mer frequency, TF over GST control)"
same,binding signal,EHF,"1.38 fold enrichment (6-mer frequency, TF over GST control)"
same,binding signal,SPI1,"1.47 fold enrichment (6-mer frequency, TF over GST control)"
same,binding signal,SPIB,"1.59 fold enrichment (6-mer frequency, TF over GST control)"
same,binding signal,ELK3,"1.46 fold enrichment (6-mer frequency, TF over GST control)"
same,binding signal,FEV,"1.37 fold enrichment (6-mer frequency, TF over GST control)"
same,binding signal,ETV5,"1.35 fold enrichment (6-mer frequency, TF over GST control)"
same,binding signal,HSF1,"1.32 fold enrichment (6-mer frequency, TF over GST control)"
same,binding signal,SPIC,"1.21 fold enrichment (6-mer frequency, TF over GST control)"
same,binding signal,ELF4,"1.37 fold enrichment (6-mer frequency, TF over GST control)"
same,binding signal,ELK4,"1.41 fold enrichment (6-mer frequency, TF over GST control)"
same,binding signal,ETV2,"1.38 fold enrichment (6-mer frequency, TF over GST control)"
same,binding signal,ELF3,"1.32 fold enrichment (6-mer frequency, TF over GST control)"
same,binding signal,CRX,"1.28 fold enrichment (6-mer frequency, TF over GST control)"
same,binding signal,ETV1,"1.32 fold enrichment (6-mer frequency, TF over GST control)"
